# Assay results reported in PMC5540273 (PLoS ONE, 2017).
# Experiments:
# Conditions in all cases: concentration: 1 μM, replicates: in singlicate; n = 1
# NEK4 = test system: NEK4
# NEK5 = test system: NEK5
# NEK6 = test system: NEK6
# NEK7 = test system: NEK7
# NEK9 = test system: NEK9
# NIK = test system: T1, NIK
# T1 construct: gene MAP3K14
# NIM1 = test system: T2, NIM1
# T2 construct: gene MGC42105
# NLK = test system: NLK
# OSR1 = test system: T3, OSR1
# T3 construct: gene OXSR1
# PAK1 = test system: PAK1
# PAK2 = test system: PAK2
# PAK3 = test system: PAK3
# PAK4 = test system: PAK4
# PAK6 = test system: PAK6
# PAK7 = test system: PAK7
# PCTK1 = test system: T4, PCTK1
# T4 construct: gene CDK16
# PCTK2 = test system: T5, PCTK2
# T5 construct: gene CDK17
# PCTK3 = test system: T6, PCTK3
# T6 construct: gene CDK18
# PDGFRA = test system: PDGFRA
# PDGFRB = test system: PDGFRB
# 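Further: KINOMEscan kinase panel screen.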
SMILES,%Inh (NEK4),%Inh (NEK5),%Inh (NEK6),%Inh (NEK7),%Inh (NEK9),%Inh (NIK),%Inh (NIM1),%Inh (NLK),%Inh (OSR1),%Inh (PAK1),%Inh (PAK2),%Inh (PAK3),%Inh (PAK4),%Inh (PAK6),%Inh (PAK7),%Inh (PCTK1),%Inh (PCTK2),%Inh (PCTK3),%Inh (PDGFRA),%Inh (PDGFRB)
CC(C)(C)c1ccc(C(=O)Nc2cn3cc(-c4ccccc4)ccc3n2)cc1,0%,0%,0%,0%,0%,0%,19%,0%,0%,0%,0%,8%,1%,0%,6%,0%,0%,0%,41%,93%
COc1ccc(-c2cc3c(C)nc(N)nc3n([C@H]3CC[C@H](OCCO)CC3)c2=O)cn1,0%,0%,22%,0%,0%,0%,21%,0%,0%,0%,1%,0%,0%,0%,0%,0%,3%,0%,0%,1%
Nc1n[nH]c2nnc(-c3ccccc3)c(-c3ccccc3)c12 [GW554060],0%,0%,0%,0%,0%,100%,28%,0%,9%,0%,0%,0%,0%,0%,0%,0%,0%,20%,0%,2%
Cc1cc(Nc2nc(-c3cccc(C)n3)nc3ccccc23)ccn1 [GW872411],0%,6%,0%,0%,0%,16%,0%,0%,0%,0%,15%,0%,0%,0%,17%,0%,0%,0%,0%,0%
COc1ccc(-c2coc3ccc(-c4nnc(SCc5cccc(C#N)c5)o4)cc23)cc1,3%,0%,16%,0%,0%,2%,5%,0%,0%,18%,34%,0%,14%,19%,15%,0%,0%,2%,20%,10%
CCc1nc(-c2cccc(C)c2)c(-c2ccncc2)s1,0%,0%,3%,0%,0%,0%,0%,81%,0%,28%,16%,0%,15%,3%,0%,0%,1%,2%,0%,70%
